Results filed as inconclusive are left out. Entries that show only a call come without a potency. The source made the active and inactive calls. Calls come from the whole dose curve; as a rule, active = well fitted inhibition curve with a large enough effect; inconclusive = small, poorly fitted or top-dose-only effect; inactive = flat fitted curve, though single readings scatter. Square brackets hold non-standard residues; d marks the D form. Peptide text beside a SMILES is read from it. Orn = NCCC[CH](N)C(=O)O
Columns and labels:
Assay in all cases: qHTS profiling for inhibitors of Plasmodium falciparum proliferation (AID 504749); note: nearly all actives have a fitted effect of over 60% in size
Conditions in all cases: P. falciparum in erythrocytes, SYBR Green DNA, 72 h; series mostly up to 28.7 µM
[1] = system: 7G8
Outline: (§1)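 Parasite proliferation within erythrocytes, 72 h exposure. Endpoint: SYBR Green I fluorescence after overnight lysis at room temperature. Controls: 0.29 uM artemisinin, DMSO.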

[2] = system: AA1029
Outline: as §1

[3] = system: CP192
Outline: as §1

[4] = system: CP194
Outline: as §1

[5] = system: CP203
Outline: as §1

[6] = system: CP217
Outline: as §1

[7] = system: CP237
Outline: as §1

[8] = system: CP250
Outline: as §1

[9] = system: CP266
Outline: as §1

[10] = system: CP268
Outline: as §1

[11] = system: CP269
Outline: as §1

[12] = system: CP291
Outline: as §1

[13] = system: CP315
Outline: as §1

[14] = system: CP329
Outline: as §1

[15] = system: DIV30
Outline: as §1

[16] = system: HB3
Outline: as §1

[17] = system: JCK
Outline: as §1

[18] = system: P94_40
Outline: as §1

[19] = system: PC26
Outline: as §1

[20] = system: TAB109
Outline: as §1
Potency is the fitted concentration of half-maximal effect.

How did the Potency [1] turn out when CC(C)CC1NC(=O)C(CCCN)NC(=O)C(C(C)C)NC(=O)C2CCCN2C(=O)C(Cc2ccccc2)NC(=O)C(CC(C)C)NC(=O)C(CCCN)NC(=O)C(C(C)C)NC(=O)C2CCCN2C(=O)C(Cc2ccccc2)NC1=O (centres undefined) (cyclo(FPV[Orn]LFPV[Orn]L); configuration not given here) was run?
The Potency was 0.3 nM (active).

And the Potency [2]?
Its Potency is 0.9 nM (active).

And the Potency [3]?
Its Potency is 1.7 nM (active).

What about the Potency [4] of the same compound?
Its Potency is 1.3 nM (active).

What about the Potency [5] of the same compound?
The Potency was 1.3 nM (active).

What about the Potency [6] of the same compound?
The Potency was 2.2 nM (active).

What about the Potency [7] of the same compound?
Its Potency is 0.9 nM (active).

And the Potency [8]?
The Potency was 2 nM (active).

What about the Potency [9] of the same compound?
The Potency was 1.9 nM (active).

What about the Potency [10] of the same compound?
Its Potency is 13.5 nM (active).

What about the Potency [11] of the same compound?
Its Potency is 1.3 nM (active).

What about the Potency [12] of the same compound?
Its Potency is 0.4 nM (active).

What about the Potency [13] of the same compound?
The Potency was 1.7 nM (active).

What about the Potency [14] of the same compound?
The Potency was 1.9 nM (active).

What about the Potency [15] of the same compound?
The Potency was 0.4 nM (active).

And the Potency [16]?
The Potency was 3.5 nM (active).

What about the Potency [17] of the same compound?
Its Potency is 56.2 nM (active).

And the Potency [18]?
Its Potency is 0.4 nM (active).

And the Potency [19]?
The Potency was 1.1 nM (active).

What about the Potency [20] of the same compound?
Its Potency is 1.1 nM (active).

Which Potency [1] does the source give for CC(C)C(NC(=O)C(CC(=O)O)NC(=O)C(CCCCN)NC(=O)C(N)CCCN=C(N)N)C(=O)NC(Cc1ccc(O)cc1)C(=O)O (centres undefined) (H-RKDVY-OH; configuration not given here) here?
The Potency was “inactive”.

What about the Potency [2] of the same compound?
The Potency was “inactive”.

What about the Potency [3] of the same compound?
The Potency was “inactive”.

What about the Potency [4] of the same compound?
Its Potency is “inactive”.

And the Potency [5]?
The Potency was “inactive”.

And the Potency [6]?
Its Potency is “inactive”.

What about the Potency [7] of the same compound?
Its Potency is “inactive”.

And the Potency [8]?
Its Potency is “inactive”.

And the Potency [9]?
Its Potency is “inactive”.

And the Potency [10]?
Its Potency is “inactive”.

And the Potency [11]?
The Potency was “inactive”.

What about the Potency [12] of the same compound?
Its Potency is “inactive”.

And the Potency [13]?
The Potency was “inactive”.

And the Potency [14]?
The Potency was “inactive”.

And the Potency [15]?
Its Potency is “inactive”.

And the Potency [16]?
The Potency was “inactive”.

What about the Potency [17] of the same compound?
Its Potency is “inactive”.

And the Potency [18]?
Its Potency is “inactive”.

And the Potency [19]?
Its Potency is “inactive”.

What about the Potency [20] of the same compound?
Its Potency is “inactive”.

For C=CC1=C(C(=O)O)N2C(=O)[C@@H](NC(=O)C(N=O)c3csc(N)n3)[C@H]2SC1 (some centres undefined), which Potency [1] is on record?
Its Potency is “inactive”.

What about the Potency [2] of the same compound?
Its Potency is “inactive”.

And the Potency [3]?
Its Potency is “inactive”.

And the Potency [4]?
Its Potency is “inactive”.

And the Potency [5]?
Its Potency is “inactive”.

And the Potency [6]?
Its Potency is “inactive”.

What about the Potency [7] of the same compound?
Its Potency is “inactive”.

What about the Potency [8] of the same compound?
Its Potency is “inactive”.

What about the Potency [9] of the same compound?
Its Potency is “inactive”.

And the Potency [10]?
The Potency was “inactive”.

And the Potency [11]?
The Potency was “inactive”.

And the Potency [12]?
The Potency was “inactive”.

And the Potency [13]?
Its Potency is “inactive”.

What about the Potency [14] of the same compound?
The Potency was “inactive”.

And the Potency [15]?
Its Potency is “inactive”.

And the Potency [16]?
The Potency was “inactive”.

What about the Potency [17] of the same compound?
The Potency was “inactive”.

What about the Potency [18] of the same compound?
Its Potency is “inactive”.

And the Potency [19]?
The Potency was “inactive”.

And the Potency [20]?
The Potency was “inactive”.

How did the Potency [1] turn out when CC1(C)C(/C=C/C=C/C=C/C=C2\N(CCCCS(=O)(=O)O)c3ccc4ccccc4c3C2(C)C)=[N+](CCCCS(=O)(=O)[O-])c2ccc3ccccc3c21 was run?
The Potency was “inactive”.

And the Potency [2]?
The Potency was “inactive”.

What about the Potency [3] of the same compound?
Its Potency is “inactive”.

And the Potency [4]?
Its Potency is “inactive”.

And the Potency [5]?
Its Potency is “inactive”.

And the Potency [7]?
The Potency was “inactive”.

And the Potency [8]?
The Potency was “inactive”.

And the Potency [9]?
The Potency was “inactive”.

What about the Potency [10] of the same compound?
The Potency was “inactive”.

And the Potency [11]?
Its Potency is “inactive”.

And the Potency [12]?
Its Potency is “inactive”.

What about the Potency [13] of the same compound?
The Potency was “inactive”.

And the Potency [14]?
The Potency was “inactive”.

And the Potency [15]?
The Potency was “inactive”.

And the Potency [16]?
Its Potency is “inactive”.

What about the Potency [17] of the same compound?
Its Potency is “inactive”.

What about the Potency [18] of the same compound?
Its Potency is “inactive”.

And the Potency [19]?
The Potency was “inactive”.

What about the Potency [20] of the same compound?
The Potency was “inactive”.

With NC(=O)CCC1NC(=O)C(Cc2ccccc2)NC(=O)C(Cc2ccc(O)cc2)NC(=O)CCSSCC(C(=O)N2CCCC2C(=O)NC(CCCN=C(N)N)C(=O)NCC(N)=O)NC(=O)C(CC(N)=O)NC1=O (centres undefined) as the compound, how does the Potency [1] read?
Its Potency is “inactive”.

And the Potency [2]?
Its Potency is “inactive”.

And the Potency [3]?
Its Potency is “inactive”.

What about the Potency [4] of the same compound?
Its Potency is “inactive”.

And the Potency [5]?
Its Potency is “inactive”.

What about the Potency [6] of the same compound?
The Potency was “inactive”.

And the Potency [7]?
Its Potency is “inactive”.

What about the Potency [8] of the same compound?
The Potency was “inactive”.

And the Potency [9]?
Its Potency is “inactive”.

What about the Potency [10] of the same compound?
Its Potency is “inactive”.

What about the Potency [11] of the same compound?
Its Potency is “inactive”.

And the Potency [12]?
The Potency was “inactive”.

What about the Potency [13] of the same compound?
Its Potency is “inactive”.

And the Potency [14]?
The Potency was “inactive”.

And the Potency [15]?
The Potency was “inactive”.

What about the Potency [16] of the same compound?
The Potency was “inactive”.

And the Potency [17]?
The Potency was “inactive”.

And the Potency [18]?
The Potency was “inactive”.

What about the Potency [19] of the same compound?
The Potency was “inactive”.

And the Potency [20]?
Its Potency is “inactive”.

Source: PubChem BioAssay (NCATS)
